Measurements as given in the supplement of paper PMC11732987, “Enantioselective OTUD7B fragment discovery through chemoproteomics screening and high-throughput optimisation” (Communications Chemistry, 2025).

Key:
Experiment in all cases: log2 ratio of Biotin-Ahx-Ub-VS probe labelling (fragment/DMSO); higher = less target engagement (more negative = stronger competition), active = hit call of the paper (q ≤ 0.05, log2 ratio ≤ -1)
Conditions in all cases: compound concentration: 200 uM; treatment time: 3 h
[1] = molecular target: T1, OTUD6B (UniProt Q8N6M0)
T1 sequence (whole entry): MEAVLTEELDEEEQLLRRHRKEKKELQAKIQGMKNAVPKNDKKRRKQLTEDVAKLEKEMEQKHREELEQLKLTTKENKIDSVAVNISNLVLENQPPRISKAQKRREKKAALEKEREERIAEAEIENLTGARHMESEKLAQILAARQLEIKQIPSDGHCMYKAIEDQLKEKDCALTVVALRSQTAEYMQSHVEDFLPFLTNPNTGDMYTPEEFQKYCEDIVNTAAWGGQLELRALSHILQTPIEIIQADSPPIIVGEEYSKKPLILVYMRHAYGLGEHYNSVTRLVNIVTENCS
Summary of the method: (§1)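 HEK293T lysate (495 µg per sample, in Tris/CHAPS/IGEPAL buffer with protease inhibitors) was treated in triplicate with fragment at 200 µM or with DMSO for 3 h. It was then treated with Biotin-Ahx-Ub-VS (0.5 µM final) for 1 h. Labelled DUBs were NeutrAvidin-enriched, digested with LysC and trypsin, and run by diaPASEF LC-MS/MS. Spectronaut label-free quantities were global-median-normalised. Values are average log2 ratios fragment/DMSO by unpaired t-test, using proteins with ≥2 unique peptides.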

[2] = molecular target: T2, OTUD7B (UniProt Q6GQQ9)
T2 sequence (whole entry): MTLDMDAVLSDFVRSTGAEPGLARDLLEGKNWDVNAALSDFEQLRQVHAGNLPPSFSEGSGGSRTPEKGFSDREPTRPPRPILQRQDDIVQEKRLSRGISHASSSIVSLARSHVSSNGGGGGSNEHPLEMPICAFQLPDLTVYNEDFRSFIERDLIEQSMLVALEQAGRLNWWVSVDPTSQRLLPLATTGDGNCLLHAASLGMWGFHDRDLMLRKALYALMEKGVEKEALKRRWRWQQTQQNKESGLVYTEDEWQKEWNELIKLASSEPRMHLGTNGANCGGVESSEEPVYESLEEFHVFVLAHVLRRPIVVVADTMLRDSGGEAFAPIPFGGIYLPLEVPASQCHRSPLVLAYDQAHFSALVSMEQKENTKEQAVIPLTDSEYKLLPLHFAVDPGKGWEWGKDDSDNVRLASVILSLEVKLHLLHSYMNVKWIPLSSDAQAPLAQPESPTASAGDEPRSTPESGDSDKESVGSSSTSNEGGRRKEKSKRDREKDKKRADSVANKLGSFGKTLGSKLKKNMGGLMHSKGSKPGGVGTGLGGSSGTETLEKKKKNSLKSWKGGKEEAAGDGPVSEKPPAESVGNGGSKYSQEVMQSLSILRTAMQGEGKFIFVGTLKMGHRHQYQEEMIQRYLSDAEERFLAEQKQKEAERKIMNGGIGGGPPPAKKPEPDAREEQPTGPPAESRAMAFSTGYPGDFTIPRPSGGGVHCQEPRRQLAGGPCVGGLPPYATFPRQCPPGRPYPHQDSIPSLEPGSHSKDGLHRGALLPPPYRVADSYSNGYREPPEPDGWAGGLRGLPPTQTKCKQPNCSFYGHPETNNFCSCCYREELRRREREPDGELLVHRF
Summary of the method: as §1

[3] = molecular target: PRPF8 (UniProt Q6P2Q9)
Summary of the method: as §1

[4] = molecular target: T3, PSMD7 (UniProt P51665)
T3 sequence (whole entry): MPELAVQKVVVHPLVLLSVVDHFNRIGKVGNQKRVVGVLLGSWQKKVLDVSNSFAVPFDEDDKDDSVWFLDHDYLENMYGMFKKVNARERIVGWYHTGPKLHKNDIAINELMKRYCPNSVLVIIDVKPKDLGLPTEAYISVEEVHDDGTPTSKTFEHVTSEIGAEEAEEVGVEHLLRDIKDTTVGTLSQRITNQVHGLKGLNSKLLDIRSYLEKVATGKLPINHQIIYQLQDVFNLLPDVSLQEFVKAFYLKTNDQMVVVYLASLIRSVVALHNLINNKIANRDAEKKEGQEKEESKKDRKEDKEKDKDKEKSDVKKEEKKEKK
Summary of the method: as §1

[5] = molecular target: UCHL1 (UniProt P09936)
Summary of the method: as §1

[6] = molecular target: T4, UCHL3 (UniProt P15374)
T4 sequence (whole entry): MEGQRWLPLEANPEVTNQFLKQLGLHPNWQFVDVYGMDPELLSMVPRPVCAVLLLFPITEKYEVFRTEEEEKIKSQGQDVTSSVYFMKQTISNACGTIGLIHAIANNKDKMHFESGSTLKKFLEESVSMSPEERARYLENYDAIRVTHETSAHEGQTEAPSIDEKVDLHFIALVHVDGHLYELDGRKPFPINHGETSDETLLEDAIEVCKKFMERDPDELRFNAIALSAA
Summary of the method: as §1

[7] = molecular target: T5, UCHL5 (UniProt Q9Y5K5)
T5 sequence (whole entry): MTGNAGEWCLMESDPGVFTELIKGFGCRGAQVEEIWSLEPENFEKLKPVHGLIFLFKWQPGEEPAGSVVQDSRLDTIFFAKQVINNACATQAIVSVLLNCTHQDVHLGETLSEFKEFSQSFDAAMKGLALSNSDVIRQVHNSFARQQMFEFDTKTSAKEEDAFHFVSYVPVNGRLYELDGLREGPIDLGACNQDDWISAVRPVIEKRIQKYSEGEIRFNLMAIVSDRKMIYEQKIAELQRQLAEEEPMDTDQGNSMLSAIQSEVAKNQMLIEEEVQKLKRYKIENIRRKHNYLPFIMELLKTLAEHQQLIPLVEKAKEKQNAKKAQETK
Summary of the method: as §1

[8] = molecular target: USP10 (UniProt Q14694)
Summary of the method: as §1

[9] = molecular target: T6, USP15 (UniProt Q9Y4E8)
T6 sequence (whole entry): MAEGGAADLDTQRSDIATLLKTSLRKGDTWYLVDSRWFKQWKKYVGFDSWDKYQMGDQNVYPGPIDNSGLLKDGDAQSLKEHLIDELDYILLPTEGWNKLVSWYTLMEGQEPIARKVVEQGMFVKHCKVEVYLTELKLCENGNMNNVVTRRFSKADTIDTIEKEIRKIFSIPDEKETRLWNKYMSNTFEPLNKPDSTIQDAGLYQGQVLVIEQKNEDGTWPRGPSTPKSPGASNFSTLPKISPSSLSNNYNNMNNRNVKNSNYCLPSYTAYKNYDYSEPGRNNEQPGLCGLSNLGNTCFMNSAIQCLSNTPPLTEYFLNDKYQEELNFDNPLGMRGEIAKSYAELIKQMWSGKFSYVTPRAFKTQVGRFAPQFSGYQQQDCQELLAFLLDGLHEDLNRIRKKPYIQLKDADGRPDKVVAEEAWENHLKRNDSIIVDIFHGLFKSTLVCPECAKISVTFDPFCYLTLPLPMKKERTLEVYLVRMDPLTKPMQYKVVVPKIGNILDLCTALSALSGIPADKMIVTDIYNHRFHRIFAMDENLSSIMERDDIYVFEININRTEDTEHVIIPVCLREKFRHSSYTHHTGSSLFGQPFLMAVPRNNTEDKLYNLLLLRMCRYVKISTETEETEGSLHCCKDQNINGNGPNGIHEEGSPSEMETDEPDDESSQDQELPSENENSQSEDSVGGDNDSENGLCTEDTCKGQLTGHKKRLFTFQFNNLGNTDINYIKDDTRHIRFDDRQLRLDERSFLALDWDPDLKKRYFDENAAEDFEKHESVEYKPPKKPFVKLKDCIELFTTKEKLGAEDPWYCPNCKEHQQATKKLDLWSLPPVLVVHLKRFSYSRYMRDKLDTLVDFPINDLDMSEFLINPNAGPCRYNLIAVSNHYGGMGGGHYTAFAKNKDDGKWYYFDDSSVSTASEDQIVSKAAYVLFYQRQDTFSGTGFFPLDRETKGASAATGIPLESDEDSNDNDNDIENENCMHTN
Summary of the method: as §1

[10] = molecular target: USP16 (UniProt Q9Y5T5)
Summary of the method: as §1

Measured: log2 ratio of Biotin-Ahx-Ub-VS probe labelling

Sequence of USP10 (Q14694 whole entry): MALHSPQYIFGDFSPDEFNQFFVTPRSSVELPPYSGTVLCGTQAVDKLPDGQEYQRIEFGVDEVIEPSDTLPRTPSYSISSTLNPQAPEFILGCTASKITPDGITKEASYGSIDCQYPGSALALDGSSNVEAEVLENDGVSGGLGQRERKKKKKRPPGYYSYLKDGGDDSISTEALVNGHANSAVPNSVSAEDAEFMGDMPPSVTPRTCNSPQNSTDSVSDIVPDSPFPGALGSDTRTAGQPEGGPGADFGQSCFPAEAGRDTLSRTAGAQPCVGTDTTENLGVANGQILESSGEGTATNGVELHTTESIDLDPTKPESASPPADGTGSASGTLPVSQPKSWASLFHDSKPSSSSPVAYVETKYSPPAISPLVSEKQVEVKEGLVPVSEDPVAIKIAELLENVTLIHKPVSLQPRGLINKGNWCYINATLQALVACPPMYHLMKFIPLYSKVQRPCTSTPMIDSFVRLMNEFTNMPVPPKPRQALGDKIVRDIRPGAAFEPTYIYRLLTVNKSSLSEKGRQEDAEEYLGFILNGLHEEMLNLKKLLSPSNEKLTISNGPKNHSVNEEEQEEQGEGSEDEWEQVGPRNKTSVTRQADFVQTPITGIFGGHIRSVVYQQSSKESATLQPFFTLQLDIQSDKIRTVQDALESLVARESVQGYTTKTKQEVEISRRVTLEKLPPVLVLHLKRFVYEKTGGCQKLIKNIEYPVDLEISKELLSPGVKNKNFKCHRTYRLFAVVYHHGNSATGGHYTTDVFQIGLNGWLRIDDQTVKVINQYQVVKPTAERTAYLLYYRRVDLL
Sequence of USP16 (Q9Y5T5 whole entry, looked up): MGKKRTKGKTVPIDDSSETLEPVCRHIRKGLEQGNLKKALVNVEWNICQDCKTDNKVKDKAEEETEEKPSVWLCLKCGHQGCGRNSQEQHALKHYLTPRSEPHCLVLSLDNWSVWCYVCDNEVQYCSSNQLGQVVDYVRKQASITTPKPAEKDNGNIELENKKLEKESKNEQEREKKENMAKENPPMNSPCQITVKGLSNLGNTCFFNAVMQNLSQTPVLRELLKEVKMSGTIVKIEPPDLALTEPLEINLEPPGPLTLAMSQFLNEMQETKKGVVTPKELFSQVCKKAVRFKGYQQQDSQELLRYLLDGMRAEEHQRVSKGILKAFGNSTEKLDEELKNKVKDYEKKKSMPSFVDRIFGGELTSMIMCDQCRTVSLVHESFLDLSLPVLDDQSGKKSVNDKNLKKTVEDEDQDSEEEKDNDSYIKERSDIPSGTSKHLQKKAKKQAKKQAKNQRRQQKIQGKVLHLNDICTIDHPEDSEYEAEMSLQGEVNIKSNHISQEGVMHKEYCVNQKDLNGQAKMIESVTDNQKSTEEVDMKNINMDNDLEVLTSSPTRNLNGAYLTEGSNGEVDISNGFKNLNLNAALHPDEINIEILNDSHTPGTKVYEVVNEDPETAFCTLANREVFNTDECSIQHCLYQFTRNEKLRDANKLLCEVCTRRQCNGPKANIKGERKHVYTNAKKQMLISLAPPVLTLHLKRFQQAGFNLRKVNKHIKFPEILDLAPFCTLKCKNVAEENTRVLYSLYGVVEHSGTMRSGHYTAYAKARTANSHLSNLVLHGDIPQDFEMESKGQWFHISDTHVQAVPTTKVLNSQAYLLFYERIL
Sequence of UCHL1 (P09936 whole entry, looked up): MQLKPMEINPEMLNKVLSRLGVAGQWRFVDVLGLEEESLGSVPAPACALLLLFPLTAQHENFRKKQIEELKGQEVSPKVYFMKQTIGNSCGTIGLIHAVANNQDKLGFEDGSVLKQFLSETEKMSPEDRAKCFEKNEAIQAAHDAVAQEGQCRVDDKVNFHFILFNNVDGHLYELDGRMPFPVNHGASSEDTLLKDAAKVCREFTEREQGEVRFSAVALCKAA

Cc1cccc(N(CCC#N)C(=O)CCl)c1C
active: [2] -1.2 | [5] -1.09
inactive: [1] 0.027 | [3] 0.241 | [4] 0.0381 | [6] 0.389 | [7] -0.0436 | [8] -0.0111 | [9] -0.0542 | [10] -0.0303
